# Screens as filed in PubChem.
# EPAC2 antag = human EPAC2 antagonism, validation. EPAC2 Rap1B BODIPY-GDP exchange, fluorescence. Potency, µM (titrated, usually from 112 µM), for inactives: at the highest dose activity, negative = inhibition, actives largely listed as inhibitors. 16,000 compounds, 1.7% hits. AID 1645886;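 note: 100% = activation by cAMP agonist control; nearly all actives have a fitted effect of over 40% in size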
# Target sequence (Q8WZA2 whole entry, looked up): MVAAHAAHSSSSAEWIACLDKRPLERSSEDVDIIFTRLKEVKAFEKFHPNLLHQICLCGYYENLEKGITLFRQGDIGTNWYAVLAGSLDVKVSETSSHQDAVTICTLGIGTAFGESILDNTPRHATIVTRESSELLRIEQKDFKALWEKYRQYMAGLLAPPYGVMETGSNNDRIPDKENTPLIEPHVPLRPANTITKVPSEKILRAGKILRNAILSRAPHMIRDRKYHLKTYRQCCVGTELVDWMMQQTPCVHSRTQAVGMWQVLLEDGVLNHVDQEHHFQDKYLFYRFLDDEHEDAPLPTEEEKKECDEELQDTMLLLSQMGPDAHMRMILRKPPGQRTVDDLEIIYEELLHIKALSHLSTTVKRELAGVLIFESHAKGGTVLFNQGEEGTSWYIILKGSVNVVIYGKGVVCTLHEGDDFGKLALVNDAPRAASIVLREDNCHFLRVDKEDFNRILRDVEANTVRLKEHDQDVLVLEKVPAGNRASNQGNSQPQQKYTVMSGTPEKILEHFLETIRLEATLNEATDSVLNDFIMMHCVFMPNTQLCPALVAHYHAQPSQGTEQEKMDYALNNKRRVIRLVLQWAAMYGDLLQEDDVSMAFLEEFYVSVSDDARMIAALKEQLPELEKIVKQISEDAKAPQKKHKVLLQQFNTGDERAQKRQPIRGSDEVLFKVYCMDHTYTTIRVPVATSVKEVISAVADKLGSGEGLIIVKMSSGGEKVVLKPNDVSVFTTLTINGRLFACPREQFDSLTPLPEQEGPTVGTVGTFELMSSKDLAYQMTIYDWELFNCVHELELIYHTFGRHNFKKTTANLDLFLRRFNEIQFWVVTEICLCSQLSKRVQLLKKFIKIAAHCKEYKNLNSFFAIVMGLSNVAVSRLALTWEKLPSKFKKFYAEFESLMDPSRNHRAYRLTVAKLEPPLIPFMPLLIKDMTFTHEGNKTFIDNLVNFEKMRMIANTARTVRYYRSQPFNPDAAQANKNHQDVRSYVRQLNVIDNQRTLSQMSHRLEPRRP
#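 Fluorescent exchange read-out: 100 nM EPAC2 with 250 nM RAP1B–BODIPY-GDP and 50 uM GDP; BODIPY-GDP release lowers fluorescence. Read at 480/540 nm every 5 min for 30 min at room temperature; normalized to 6.5 mM cAMP.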
# EPAC1 ag val = human EPAC1 agonism, validation; AID 1645883; 16,000 compounds, 1% hits; O95398; Potency, µM, without a hit: max response, positive = active, usual class: activators; EPAC1 Rap1b BODIPY-GDP exchange, fluorescence; note: nearly all actives have a fitted effect of over 70% in size
# Numbers without * were called inactive; i = inactive; ? = inconclusive; ! = a repeat was not active; [ ] = dose if it differs, or a comment. In the library only some 3.1% were active in any assay of this set; here they are far more common. Calls come from the whole dose curve; as a rule, active = well fitted curve in the direction sought with a large enough effect; inconclusive = small, poorly fitted or top-dose-only effect, or another doubt; inactive = no such curve, though single readings can be large; an effect the other way counts as inactive or inconclusive. Unless noted, % is set by controls: 0 for no effect and ±100 for the full control effect; potency is the fitted concentration of half-maximal effect.
SMILES,EPAC2 antag,EPAC1 ag val
CCn1nc(C)cc1C(=O)NCC1Cc2cc(C)cc(-c3ccccc3C(=O)OC)c2O1 (stereo not given),?,-2.0%
CC1(C)C(OC(=O)CCC(=O)O)CC[C@]2(C)C1CC[C@@]1(C)C2C(=O)C=C2[C@@H]3C[C@@](C)(C(=O)O)CC[C@]3(C)CCC21C (stereo not given in full),3.98µM*,?
Cn1cccc1C(=O)N1CCC2(CCCN(c3cccc(-c4ccccc4)c3)C2)CC1,-11.3%,112µM*
O=C(c1cnccn1)N1CCC2(CCCN(C(c3ccccc3)c3ccccc3)C2)CC1,?,-34.1%
Cc1ncc(Cc2ccccc2)c(C2CCN(S(=O)(=O)C[C@]34CC[C@H](CC3=O)C4(C)C)CC2)n1,?,29.4%
COc1ncc2nc(CCc3ccccc3)c(=O)n(-c3ccccc3)c2n1,-44.3%,?
N#CCCn1c(=O)c(-c2ccc(Cl)cc2)nc2cnc(Nc3ccccc3)nc21,-3.0%,112µM*
CCCCC/C=C\CCC(=O)N[C@H]1[C@H](Oc2c3cc4cc2Oc2ccc(cc2Cl)[C@@H](O[C@@H]2O[C@H](CO)[C@@H](O)[C@H](O)[C@H]2NC(C)=O)[C@@H]2NC(=O)[C@H](NC(=O)[C@@H]4NC(=O)[C@H]4NC(=O)[C@@H](Cc5ccc(c(Cl)c5)O3)NC(=O)[C@H](N)c3ccc(O)c(c3)Oc3cc(O)cc4c3)c3ccc(O)c(c3)-c3c(O[C@H]4O[C@H](CO)[C@@H](O)[C@H](O)[C@@H]4O)cc(O)cc3[C@@H](C(=O)O)NC2=O)O[C@H](CO)[C@@H](O)[C@@H]1O,35.2%,-122.2%
N#CCCn1c(=O)c(-c2ccccc2)nc2cnc(Nc3ccccc3)nc21,-19.4%,22.5%
COc1cccc(Cn2c(=O)c(-c3ccccc3)nc3cnc(N4CCN(C)CC4)nc32)c1,-11.6%,-54.3%
Nc1cc(-c2ccncc2)c[nH]c1=O,35.5µM*!,?
COC(=O)c1cc(CNC(=O)c2cccc(F)c2)cc(NC(=O)c2ccccc2OC)c1,-25.4%,20.3%
COC(=O)C1=C(C)NC(C)=C(C(=O)O[C@H]2CCN(Cc3ccccc3)C2)[C@H]1c1cccc([N+](=O)[O-])c1,-10.8%,?
Cc1ncc2c(c1CNS(=O)(=O)c1cccs1)CCN(C(=O)/C=C/c1cc(F)cc(F)c1)C2,-13.9%,13.6%
Cc1[nH]c2ccccc2c1/C=C/c1cnc2ccccc2n1,-4.8%,8.8%
FC(F)(F)C(Cl)Br (stereo not given),-18.5%,-43.2%
COc1ccc(CNc2nc(-c3ccc4c(c3)OCO4)nc3ccccc23)c(OC)c1,-14.8%,112µM*
CN(C)c1ncc2nc(-c3ccc(F)cc3)c(=O)n(CCc3ccccc3)c2n1,-2.7%,-38.1%
COc1ccc2c(c1)-c1nc(-n3ncc(C(=O)NC[C@@H]4CCCN5CCCC[C@H]45)c3C)ncc1CC2,-5.1%,5.1%
Cc1cc(-c2ccc(N=Nc3c(S(=O)(=O)O)cc4cc(S(=O)(=O)O)cc(N)c4c3O)c(C)c2)ccc1N=Nc1c(S(=O)(=O)O)cc2cc(S(=O)(=O)O)cc(N)c2c1O,50.1µM*,-31.0%
COC(=O)c1cc(CNC(=O)c2ccccc2OC)cc(NC(=O)c2ccccc2F)c1,-29.1%,21.1%
CCC1OC(=O)C[C@@H](O)[C@H](C)[C@@H](O[C@@H]2O[C@H](C)C[C@H](N(C)C)[C@H]2O)[C@@H](CC=O)C[C@@H](C)C(=O)/C=C/[C@]2(C)OC2C1C (stereo not given in full),9.7%,-5.6%
COCC(=O)N1CCC2(CCCN(c3ccc(-c4ccccc4)cc3)C2)CC1,-9.9%,-6.6%
O=C1OC2(c3ccc(O)cc3Oc3cc(O)ccc32)c2ccccc21,41.5%,?
CCN(CC)CCCC(C)Nc1cc(/C=C/c2ccccc2Cl)nc2cc(Cl)ccc12 (stereo not given),-4.3%,18.9%
SMILES,EPAC2 antag,EPAC1 ag val
C/C(=C(\CCOC(=O)c1ccccc1)SS/C(CCOC(=O)c1ccccc1)=C(/C)N(C=O)Cc1cnc(C)nc1N)N(C=O)Cc1cnc(C)nc1N,-2.5%,9.0%
CNCC(=O)N[C@@H](CCCN=C(N)N)C(=O)N[C@H](C(=O)N[C@@H](Cc1ccc(O)cc1)C(=O)N[C@H](C(=O)N[C@@H](Cc1cnc[nH]1)C(=O)N1CCC[C@H]1C(=O)N[C@@H](C)C(=O)O)C(C)C)C(C)C,-9.2%,-1.5%
Cc1ccc(C(=O)Nc2cccc(-c3nc(CNC(=O)c4ccc(F)cc4Cl)c(C)o3)c2)s1,-9.7%,14.8%
CC(=O)N1CCC[C@H]1C(=O)NCC1Cc2cc(-c3cccc(OC(F)(F)F)c3)ccc2O1 (stereo not given in full),70.8µM*,3.7%
Nc1c(N=Nc2ccc(-c3ccc(N=Nc4cc(S(=O)(=O)O)c5ccccc5c4N)cc3)cc2)cc(S(=O)(=O)O)c2ccccc12,39.8µM*,-6.3%
CCc1oc2ccccc2c1C(=O)c1cc(Br)c(O)c(Br)c1,44.7µM*,-42.4%
FC(F)OC(Cl)C(F)(F)F (stereo not given),i,35.5µM*
O=S1(=O)CCOC[C@H](CC2CCCCC2)N1Cc1cccc(C(F)(F)F)c1,17.8µM*,-116.0%
CC(C)C[C@H]1C(=O)N2CCC[C@H]2[C@]2(O)O[C@](NC(=O)[C@@H]3C=C4c5cccc6[nH]c(Br)c(c56)C[C@H]4N(C)C3)(C(C)C)C(=O)N12,-18.6%,112µM*!
CCOC(=O)N1CCN(Cc2ccc3c(c2)CN(C(=O)c2ccc(C#CC(C)(C)O)o2)CCO3)CC1,?,0.4%
NC(Cc1c[nH]c2ccccc12)C(=O)O (stereo not given),-6.9%,25.2%
CC(=O)OC1CCC2(C)C(CCC3(C)C2C(=O)C=C2C4CC(C)(C(=O)OCCN5CCCCC5)CCC4(C)CCC23C)C1(C)C (stereo not given),-11.7%,-10.5%
COc1cc(OC)c(CN2CCOc3ccc(CN4CCC(O)CC4)cc3C2)c(OC)c1,12.4%,-21.8%
CN(C)c1ccc(C(=C2C=CC(=[N+](C)C)C=C2)c2ccccc2)cc1,-0.9%,-10.4%
Cc1ccc2c(/C=C/c3c[nH]c4ccccc34)ccnc2c1C,-12.6%,100µM*
Cc1cccc(N(C)C(=S)Oc2ccc3c(c2)CCC3)c1,-12.1%,23.9%
O=c1cnc2cnc(OCc3ccccc3)nc2n1CCc1ccccc1,22.4µM*,?
COc1cccc(Cn2c(=O)c(CCc3ccccc3)nc3cnc(N4CCN(C)CC4)nc32)c1,-3.4%,112µM*
O=C1CCC[C@@H]2CC(N(Cc3cc4ccccc4s3)c3ccccc3)C[C@@H]3CCN1[C@H]23 (stereo not given in full),-4.4%,100µM*
Cc1[nH]c2ccccc2c1/C=C/c1ccc2ccccc2n1,-14.2%,100µM*
CCO[C@H]1[C@H](NC(=O)c2cccnc2)c2ccccc2C12CCN(C(=O)c1ccoc1)CC2,-0.4%,-7.2%
c1cncc(CNc2nc(-c3ccc4c(c3)OCO4)nc3ccccc23)c1,-19.8%,?
O=C(CN1Cc2ccccc2OC(c2ccsc2)C1)N1CCN(Cc2ccc3c(c2)OCO3)CC1 (stereo not given),56.2µM*,8.3%
